Data as given in PubChem BioAssay AID588742 (Southern Research Specialized Biocontainment Screening …, 2011).
The campaign covered roughly 1,800 compounds. About 410 (23%) were called active. The rule behind the calls is not given here. Only a sample is shown. Measured potencies and affinities stand elsewhere.

experiment: Vero cell cytotoxicity, cytotoxicity control for flavivirus capping enzyme inhibitors (AID 588742); conditions: Vero cells viability, cytotoxicity counter-screen; series mostly up to 40 µM

Row | Structure (SMILES) | outcome
1 | NC(=O)COc1ccc(/C=C2\C(=O)ON=C2c2ccccc2)cc1 | inactive
2 | CC(=O)N1CCn2c3c(c(=O)c4cc(C)ccc42)CCC31 (stereo not given) | inactive
3 | O=C(O)c1ccc(Cl)c(S(=O)(=O)Nc2ccc(S(=O)(=O)Nc3cccc(Cl)c3)cc2)c1 | inactive
4 | Cc1ccc(SCc2[nH]nc3c2C(c2ccc(C)o2)C(C#N)=C(N)O3)cc1 (stereo not given) | inactive
5 | Cc1ccc(C2C(C#N)=C(N)OC3=C2C(=O)CC(C)(C)C3)s1 (stereo not given) | inactive
6 | CCS(=O)(=O)c1nc(S(=O)(=O)c2ccc(C)cc2)c(N2CCCC2)s1 | inactive
7 | C=CCNc1cc(N2CCCC2)ccc1[N+](=O)[O-] | inactive
8 | O=C(O)CC/C(=C\c1ccc(N2CCCC2)c([N+](=O)[O-])c1)c1nc2ccccc2s1 | inactive
9 | COc1ccc(/C=C2/SC(=S)N(CC(=O)O)C2=O)cc1OCc1ccc(Cl)cc1 | inactive
10 | COc1ccc(O)c(C(=O)c2cc(SCC(=O)O)c3nc4sc5c(c4c(=O)n3c2)CCCC5)c1 | inactive
11 | O=C(O)CSc1cc(C(=O)c2ccccc2O)cn2c(=O)c3c4c(sc3nc12)CCCC4 | inactive
12 | O=C(CNc1ccc2ccccc2c1)N/N=C/c1ccncc1 | inactive
13 | CN(C)c1cccc(C(=O)OC(C(=O)Nc2ccc([N+](=O)[O-])cc2Br)c2ccccc2)c1 (stereo not given) | inactive
14 | CC1=NN(C(=S)Nc2ccccc2)C(c2ccccc2)C1 (stereo not given) | inactive
15 | Cc1cccc(C2C3=C(Nc4[nH]n(-c5ccccc5)c(=O)c42)c2ccccc2C3=O)c1 (stereo not given) | inactive
16 | COc1cc(N2CCCC2)c(OC)cc1C=O | inactive
17 | COc1ccc(S(=O)(=O)CC(=O)c2cc3cccc(C)c3oc2=O)cc1 | inactive
18 | N#Cc1c(SC(C(=O)O)c2ccccc2)nc2c(c1-c1cccs1)CCCC2 (stereo not given) | inactive
19 | CC1=NN(c2nc(-c3ccccc3)cs2)C(=O)C1 | inactive
20 | COc1cc(/C=C(\C#N)C(=O)Nc2ccccc2C(=O)O)cc(Cl)c1OC | inactive
21 | COc1ccc2nc3ccccc3nc2c1N | inactive
22 | COc1ccc2nc3cccc(OC)c3nc2c1 | inactive

Row | Structure (SMILES) | outcome
23 | COc1cc(N=c2ssnc2Cl)c(OC)cc1Cl | inactive
24 | O=C(O)/C(CC(=O)c1ccc(Cl)cc1)=N/Nc1ccc([N+](=O)[O-])cc1[N+](=O)[O-] | inactive
25 | O=C(c1ccc(NC(=O)C(c2ccccc2)c2ccccc2)cc1)c1ccc(C(=O)O)c(C(=O)O)c1 | inactive
26 | COc1ccccc1/C=C1/C(=O)N(c2ccccc2)N=C1C | inactive
27 | CC1=NN(c2ccccc2)C(=O)/C1=C/c1cccs1 | inactive
28 | CC(=O)CSc1nsc(SCC(C)=O)c1C#N | inactive
29 | C=CCOc1ccccc1OCC(O)CNC(C)C (stereo not given) | inactive
30 | O=C(CN1C(=O)/C(=C2/SC(=S)N(CCS(=O)(=O)O)C2=O)c2ccccc21)Nc1cccc(C(F)(F)F)c1 | inactive
31 | Cc1oc2cc([N+](=O)[O-])c(O)c([N+](=O)[O-])c2c1C(=O)c1ccc(Br)cc1 | inactive
32 | O=[N+]([O-])c1cc(-c2ccccc2)cc([N+](=O)[O-])c1O | inactive
33 | CC(CNC(=O)CN1C(=O)COc2ccc(S(=O)(=O)N3CCCCC3)cc21)c1ccccc1 (stereo not given) | inactive
34 | COc1ccc(-c2ccc(CCC(=O)O)o2)cc1 | inactive
35 | COC(=O)CCC(=O)OC1(C)C(=O)C2=CN(C3CCCC3)C(c3ccc(OC)cc3)=CC2=C(Br)C1=O (stereo not given) | inactive
36 | O=C(O)/C=C/C(=O)c1ccc(O)cc1 | inactive
37 | Cc1ccc(C(=O)/C=C/C(=O)O)cc1 | inactive
38 | O=C(O)c1[nH]c2ccccc2c1C(c1cc(Br)ccc1O)c1c(C(=O)O)[nH]c2ccccc12 | inactive
39 | Cc1ccc(NCc2cccnc2)c(Br)c1 | inactive
40 | O=C(CC(Nc1cccc(Cl)c1Cl)C(=O)O)c1ccccc1 (stereo not given) | inactive
41 | COc1ccc(C(C2C(=O)CC(C)(C)CC2=O)C2C(=O)CC(C)(C)CC2=O)cc1 | inactive
42 | CCOC(=O)c1c(C)oc2c1c(CN1CCN(C(=O)OCC)CC1)c(O)c1ccccc12 | inactive
43 | O=C(O)CN1C(=O)C=CC1=O | inactive
44 | CCOC(=O)c1c(NC(=O)C2C3C=CC(C3)C2C(=O)O)sc2c1CCC(CC)C2 (stereo not given) | inactive

Row | Structure (SMILES) | outcome
45 | Cc1ccc(/C=C2\SC(=S)N(C(Cc3ccccc3)C(=O)O)C2=O)cc1 (stereo not given) | inactive
46 | CCOC(=O)C1=C(C)NC2=C(C(=O)C(C(=O)OCC)C(c3ccco3)C2)C1c1ccccn1 (stereo not given) | inactive
47 | Cc1ccc(C(=O)N/N=C/c2ccc(-c3ccc(Br)cc3[N+](=O)[O-])o2)o1 | inactive
48 | C=CCOc1ccc(/C=C2\SC(=S)N(C(C(=O)O)c3ccccc3)C2=O)cc1 (stereo not given) | inactive
49 | Cc1ccc(Cn2c(=S)[nH]c3ccc(N4CCOCC4)cc3c2=O)o1 | inactive
50 | C=CCn1c(=S)[nH]c2scc(-c3ccco3)c2c1=O | inactive
51 | O=C(O)COc1ccccc1C=NNc1ccc([N+](=O)[O-])cc1S(=O)(=O)Nc1ccc(Cl)cc1 | inactive
52 | Cc1ccc(NC(=S)NNc2ccc([N+](=O)[O-])cc2S(=O)(=O)Nc2ccccc2C(=O)O)cc1C | inactive
53 | CC(C)COCC(O)CCC(=O)NNC(=S)Nc1ccccc1 (stereo not given) | inactive
54 | Cc1ccc2ccc(C#N)cc2c1O | inactive
55 | COc1ccccc1-c1cc(C(=O)Nc2sc3c(c2C#N)CCC(C)C3)c2ccccc2n1 (stereo not given) | inactive
56 | COc1cc(C(c2c(C(=O)O)[nH]c3ccccc23)c2c(C(=O)O)[nH]c3ccccc23)ccc1OCc1ccccc1 | inactive
57 | COc1cc(/C=C2\C(=N)N3N=C(N4CCOCC4)SC3=NC2=O)ccc1OC(=O)c1ccccc1 | inactive
58 | Cc1cccc(N2C(=O)C(Cl)=C(N3CCOCC3)C2=O)c1 | inactive
59 | COc1ccc(C2C=C(c3ccc(Br)cc3)Nc3nc(N4C(=O)CCC4=O)nn32)cc1 (stereo not given) | inactive
60 | Cc1ccc(C)c(S(=O)(=O)Nc2ccc(O)c3ccccc23)c1 | inactive
61 | Cc1ccc(S(=O)(=O)Nc2ccc3ccccc3c2[N+](=O)[O-])cc1 | inactive
62 | O=C(O)c1ccc(N/N=C/c2cn(Cc3ccccc3F)c3ccccc23)cc1 | inactive
63 | CC(/C=C1\SC(=S)N(NS(=O)(=O)c2ccc(C)cc2)C1=O)=C\c1ccccc1 | inactive
64 | Cc1nc2ccc(NC(=O)c3cc([N+](=O)[O-])cc([N+](=O)[O-])c3Cl)cc2s1 | inactive
65 | Cc1cc([N+](=O)[O-])c(C)cc1-c1ccc(/C=N/NC(=O)c2cccnc2)o1 | inactive
